Measured values: PubChem BioAssay (NCI)
The panel holds about 79,000 compounds, 15% with a hit somewhere; the sample as a whole holds those more often. Calls of active or inactive are those of the source. Cut-off read from the data, not from the text of the source: active = growth inhibition above about 70%; inactive = the rest. Where a SMILES comes first, the peptide text is derived from it. The star is where a group is joined. Cbz = O=C(OCc1ccccc1)*

Experiment: NCI Yeast Anticancer Drug Screen. Data for the mlh1 rad18 strain (AID 175)
Conditions: S. cerevisiae mlh1 rad18 strain growth inhibition; at 50.0 µM; stronger effect = higher value
How it was run: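 Read-out is yeast growth inhibition, calculated against vehicle-only controls. The compound was applied to a strain engineered with DNA damage repair alterations.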

Structure (SMILES)	growth inhibition
Cc1ccc(S(=O)(=O)C23N=NC(C)(C)C2C2CCC3C2)cc1 (stereo not given)	3.75% (inactive)
Cc1cc(=O)oc2c(-c3ccccc3)nnc(Cl)c12	40.5% (inactive)
O=C1CCC2(c3ccccc3)Nc3ncccc3N12 (stereo not given)	27.8% (inactive)
CCOc1nc(C)cc(C(=O)OC)c1C#N	2% (inactive)
CC(=O)Nc1ccc(/C=N/Nc2c3ccccc3nc3ccccc23)cc1	0.4% (inactive)
COc1c2c(cc3c1[C@@H]1Oc4c(ccc(O)c4CC=C(C)C)[C@@H]1CO3)OC(C)(C)C=C2	41.4% (inactive)
C=CS(=O)(=O)CCCCCCCCCCCCCC	29.5% (inactive)
Cc1nc(N)c2c(n1)C(Cc1ccccc1)N(C(=O)c1ccccc1)C2 (stereo not given)	-17.4% (inactive)
CC(=O)Oc1c(C)cc2c(c1C)C(C)CN2C(C)=O (stereo not given)	-10.6% (inactive)
Cc1c(N(C)C)ccc2c(=O)c3cccc(CC(=O)O)c3oc12	-5.05% (inactive)
COc1cc2c(cc1OC)C(c1ccccc1CCCCl)=NCC2	-44.7% (inactive)
CC1(C2(C)SCCS2)SCCS1	10.5% (inactive)
ON=C1CCN(c2ccccc2)CC1	-18.4% (inactive)
N/N=C(\c1ccccc1)C(Nc1ccccc1)c1ccccc1 (stereo not given)	7.9% (inactive)
CCC(O)C(CC)[N+](=O)[O-] (stereo not given)	5.5% (inactive)
CCCCCCCCCCCCOc1ccc(Sc2ccc([N+](=O)[O-])cc2)cc1	25.8% (inactive)
CC(C(=O)c1ccncc1)c1ccccn1 (stereo not given)	3.5% (inactive)
Cc1cccc(N2CCN(S(C)(=O)=O)CC2)c1	5% (inactive)
CC(O)(C#Cc1ccccc1)c1nc2ccccc2s1 (stereo not given)	4.35% (inactive)
CCc1ccc[n+](CCc2c[nH]c3ccccc23)c1	-10.5% (inactive)

Structure (SMILES)	growth inhibition
O=C(O)C(Cc1cccs1)C(=O)OCCc1ccccc1 (stereo not given)	21.7% (inactive)
COc1ccc(NC(=S)NN=C(C)c2cccc(C(C)=NNC(=S)Nc3ccc(OC)cc3)n2)cc1	1.95% (inactive)
O=[N+]([O-])c1ccc(CCCCCc2ccccc2)cc1	-21.4% (inactive)
CC1=Nc2cc(C)c(C)cc2N2C1=CC1=C(C(=O)c3cc4ccccc4cc3C1=O)C2C (stereo not given)	23.6% (inactive)
CCCCCOc1ccc(C2=C(c3ccccc3)C(=O)C(c3ccccc3)=C2c2ccccc2)cc1	23.4% (inactive)
CC(C)=C1CCC(CN2CCCC2)C1=O (stereo not given)	23.6% (inactive)
Cc1[nH]c2ccccc2c1C(c1ccccc1O)c1c(C)[nH]c2ccccc12	33.4% (inactive)
O=C1O/C(=C/c2ccc(O)cc2)c2ccccc21	-11.4% (inactive)
CN(c1ccccc1)c1nc(=[N+](C)C)ss1	31.8% (inactive)
CCN(CC)CCOCCO	-2.15% (inactive)
O=C(CC(=O)CC(O)(C(F)(F)F)C(F)(F)F)CC(O)(C(F)(F)F)C(F)(F)F	78.2% (active)
O=C(O)C(CO)NC(=O)C1CCCN1C(=O)OCc1ccccc1 (stereo not drawn) (Cbz-Pro-Ser-OH; configuration not given here)	-18% (inactive)
CCOC(CN(Cc1ccccc1)CC(OCC)OCC)OCC	-4% (inactive)
COc1cccc(NC(=O)CC(=O)N2N=C(n3ccc4ccccc43)CC2c2ccccc2)c1 (stereo not given)	-16.6% (inactive)
CC(=O)c1cccc(C(C)=O)c1N=Cc1ccc(Cl)cc1	-18.9% (inactive)
O=S(=O)(Cl)C1c2ccccc2-c2ccccc21	23.4% (inactive)
CCCCCC/C(C=O)=C\c1ccccc1	20.4% (inactive)
O=S(=O)(O/C(=C(\OS(=O)(=O)C(F)(F)F)c1ccccc1)c1ccccc1)C(F)(F)F	10% (inactive)
C=CCNCc1cc(Cl)cc(Cl)c1O	17.2% (inactive)
CC(=O)N(CCc1ccccc1)C(C)(C#N)c1ccccc1 (stereo not given)	-29.4% (inactive)
